In PubChem BioAssay AID1053124 (Broad Institute, 2014):
Potency and affinity values are given separately. Activity calls are given as the source filed them.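 Rule for the calls: active = cell killing whose fitted half-effect concentration is at most twice the top valid dose tested; inconclusive = flat curve with 30 to 70% killing, or a poor fit; inactive = effect in the rising direction, plus the rest.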

Test: A549 cell cytotoxicity, dose response, cytotoxicity control, ATP luminescence, cherry-pick, set 2 (AID 1053124);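 note: 0% = neutral control wells and -100% = mitoxantrone 10 µM positive control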
Settings: A549 viability, ATP luminescence (CellTiter-Glo), 72 h; series mostly up to 26 µM; activity change, negative = cytotoxicity: at the top concentration

| Compound | activity change, negative = cytotoxicity |
| --- | --- |
| CCN(CC)c1ccc2cc(C(N)=O)c(=O)oc2c1 | 0.837% (inactive) |
| CCOC(=O)c1cc2c(=O)n3cccc(C)c3nc2n(CC(C)C)c1=NC(=O)c1ccco1 | -14.7% (inactive) |
| CC(=O)Oc1ccc(C(=O)Nc2cc(C)on2)cc1 | 1.55% (inactive) |
| COc1ccc(NC(=O)C2CCC(CNS(=O)(=O)c3cccs3)CC2)cc1 (centres undefined) | -6.87% (inactive) |
| CCC(Sc1nc(N)c(NC(=O)c2ccc(OC)cc2)c(=O)[nH]1)C(=O)O (centres undefined) | -2.92% (inactive) |
| N=c1oc2cc(O)ccc2cc1C(=O)Nc1nc2ccccc2s1 | -10.5% (inactive) |
| CCOC(=O)c1cc(-c2ccccc2)sc1NC(=O)CSc1nnc(N)s1 | -6.09% (inactive) |
| O=C(COC(=O)c1cc(S(=O)(=O)N2CCCCC2)ccc1N1CCOCC1)c1ccccc1Cl | -6.29% (inactive) |
| O=C(NNc1cc(N2CCCC2)nc(N2CCCC2)n1)c1ccc([N+](=O)[O-])cc1 | -12.8% (inactive) |
| CC(=O)N=c1c(C#N)cc2c(=O)n3ccccc3nc2n1CCCOC(C)C | -4.8% (inactive) |
| COCCCn1c(=N)c(C(=O)NC2CCCCC2)cc2c(=O)n3ccccc3nc21 | -12% (inactive) |
| CCCCN1C=C(C(=O)OC)C(c2ccccc2Cl)C(C(=O)OC)=C1 | -12.4% (inactive) |
| Cc1ccc2nc3c(cc(S(=O)(=O)c4ccccc4)c(=N)n3Cc3ccco3)c(=O)n2c1 | -7.72% (inactive) |
| O=C(c1ccc(F)cc1)C1CCN(C(=O)Nc2ccccc2Cl)CC1 | 2.67% (inactive) |
| O=C(O)c1ccc(N2N=C(c3ccccc3)CC2c2ccccc2)cc1 (centres undefined) | -7.85% (inactive) |
| CNC(=O)c1ccc(NC(=O)c2cccc(C(F)(F)F)c2)cc1 | -2.51% (inactive) |
| CCNC(=O)c1cc2c(=O)n3cccc(C)c3nc2n(Cc2ccc(C)cc2)c1=N | -23.1% (inactive) |
| Cc1c2c(n3c(nc4ccccc43)c1C#N)N(CCN1CCOCC1)CC2 | 3.06% (inactive) |
| Cc1cccn2c(=O)c(/C=C(\C#N)C(=O)NC3CCS(=O)(=O)C3)c(N3CCC(C(N)=O)CC3)nc12 (centres undefined) | -3.85% (inactive) |
| Cc1cc(OC(=O)c2ccccc2Cl)ccc1N1C(=O)CCC1=O | -0.659% (inactive) |
| Nn1c(SCC(=O)N2CCCC2)nnc1-c1cccs1 | 2.35% (inactive) |
| O=C(Nc1ccc(-c2ccco2)cc1)C1CCCN(Cc2ccco2)C1 (centres undefined) | -10.8% (inactive) |
| CCC(C)NC(=S)N1CCN(Cc2ccc3c(c2)OCO3)CC1 (centres undefined) | 1.85% (inactive) |
| CCN1C(=O)c2cccc3c(S(=O)(=O)N(C)C)ccc1c23 | -14.3% (inactive) |
